High-throughput results: PubChem BioAssay, National Center for Advancing Translational Sciences (NCATS)
In the library only some 5.5% were active in any assay of this set; here they are far more common.
Six1-Eya2 inh = blocks human Six1 binding to Eya2. activity change, % (concentration not given with the values). actives 0.56% (n = 360,000). AID 651725. AlphaScreen GST-Six1/His-Eya2 binding, biochemical; stronger effect = lower value. Q15475+O00167; in the data active = activity change below about -65%; inconclusive = mostly about -30% to -63%; also: % is scaled to controls: 0 for no effect and ±100 for the full control effect
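GST-Six1 + His-Eya2 (5X stock: 250/500 nM); Tris pH 8.0, 300 mM NaCl, 0.05% BSA, 0.02% Tween 20; GSH donor/Ni acceptor beads; 1 h 37 °C dark; AlphaScreen readout.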
CBFb RUNX1 block = blocks binding between human CBF-beta and RUNX1; 230,000 tested, under 10 active; Q01196+Q13951; AlphaScreen CBFb-His/RUNX1-biotin binding, biochemical; Potency, µM (doses to about 59.8 µM), for inactives: at the highest dose activity, negative = inhibition, usual class: inhibitors; also: % of control where 0% means no effect
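CBFb-His/RUNX1-biotin, 30 nM each, preincubated 20 min RT; compound 15 min RT; Ni + streptavidin beads 50 ng each, 90 min RT; AlphaScreen read.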
RORg inh = inhibitors of mouse ROR gamma transcriptional activity | P51450 | Drosophila S2 Gal4-RORgamma UAS-luciferase reporter, 20 h | actives 5.4% (n = 310,000) | AID 2551 | Potency, µM (series often up to 53.6 µM), for the others: at the top dose activity change, negative = inhibition, most hits filed as inhibitors; also: potency is read from the fitted curve at half-maximal effect; % is scaled to controls: 0 for no effect and ±100 for the full control effect; nearly all actives have a fitted effect of over 60% in size
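Schneider cells (Drosophila), stable Gal4 DBD–ROR gamma + UAS-luc; 1 hr cmpd preincubation; Cu2+ induction 700 uM final; 20 hr ambient; luminescence.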
CtBP-E1A blk = blocks the CtBP interaction with E1A; AID 651724; activity change, % (no concentration beside the values); AlphaScreen GST-E1A/His-CtBP binding, 1536-well; stronger effect = lower value; actives 0.49% (n = 340,000); in the data active = activity change below about -65%; inconclusive = mostly about -30% to -63%; also: % is scaled to controls: 0 for no effect and ±100 for the full control effect
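GST-E1A and His-tagged CtBP (125 nM each as 5X stock) were preincubated with pin-transferred compound for 2 h at 37 °C in the dark, then glutathione donor and nickel acceptor beads were added for 1 h before AlphaScreen reading.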
MBNL1 CUG block = MBNL1-poly(CUG) RNA binding inhibition; AID 2675; actives 0.036% (n = 280,000); Potency, µM (titrated, usually from 57.5 µM), for inactives: top-dose activity change, negative = inhibition, most hits filed as inhibitors; Q9NR56; TR-FRET MBNL1-His/biotin-(CUG)12 binding, 665/545 ratio; active = well fitted inhibition curve with a large enough effect in the signal ratio, with a control signal flat, not every such curve was filed as active; inconclusive = small, poorly fitted or top-dose-only effect, or effect the other way, or a change in a side signal; inactive = no such curve, though single readings can be large or run the other way; the % refers to the signal ratio; also: potency is read from the fitted curve at half-maximal effect; % is scaled to controls: 0 for no effect and ±100 for the full control effect
Target sequence (Q9NR56 whole entry, looked up): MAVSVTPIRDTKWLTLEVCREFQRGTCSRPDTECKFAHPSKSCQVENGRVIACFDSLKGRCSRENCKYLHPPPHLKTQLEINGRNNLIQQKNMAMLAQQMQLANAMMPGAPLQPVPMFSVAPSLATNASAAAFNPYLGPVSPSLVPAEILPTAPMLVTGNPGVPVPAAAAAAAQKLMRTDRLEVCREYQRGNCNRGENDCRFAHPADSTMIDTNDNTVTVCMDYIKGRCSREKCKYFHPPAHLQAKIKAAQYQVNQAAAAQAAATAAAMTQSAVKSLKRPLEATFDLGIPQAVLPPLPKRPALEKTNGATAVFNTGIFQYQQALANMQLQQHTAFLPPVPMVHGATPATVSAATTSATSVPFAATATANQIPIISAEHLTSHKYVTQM
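Compound titration spanned 92 nM–58 uM against the MBNL1-His/biotin-(CUG)12 complex. After 60 min at room temperature with 5 nM streptavidin-XL665 and 0.055 ng/ul terbium anti-His, ratiometric 665/545 nm emission (Ex 340 nm) normalized to controls.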
Gal4-VP16 FLuc = Gal4-VP16 reporter inhibition counter-screen. Drosophila S2 Gal4-VP16 UAS-luciferase, luminescence, 20 h. Potency, µM (titrated, usually from 53.6 µM), inactives show at the highest dose activity, negative = inhibition, actives largely listed as inhibitors. actives 3.5% (n = 310,000);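 also: Gal4-VP16 expression switched on by copper sulfate through the metallothionein promoter; potency is read from the fitted curve at half-maximal effect; % is scaled to controls: 0 for no effect and ±100 for the full control effect; nearly all actives have a fitted effect of over 50% in size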
* = called active by the depositor; u = inconclusive; x = not tested or not shown; [ ] = dose if it differs, or a comment. Unless noted, calls follow the shape of the dose curve; as a rule, active = well fitted curve in the direction sought with a large enough effect; inconclusive = small, poorly fitted or top-dose-only effect, or another doubt; inactive = no such curve, though single readings can be large; an effect the other way counts as inactive or inconclusive.

SMILES	Six1-Eya2 inh	CBFb RUNX1 block	RORg inh	CtBP-E1A blk	MBNL1 CUG block	Gal4-VP16 FLuc
N/C(COc1cccc(C(F)(F)F)c1)=N\NC(=O)c1cccnc1Oc1ccccc1	-1.2	0.9%	0.501µM*	-9.2	0.2%	1.26µM*
COc1ccccc1NC(=S)NNC(=O)c1ccncc1	-0.8	5.4%	-35.4%	-2.5	-2.1%	-2.6%
O=C(O)C[C@]1(C(=O)Nc2ccc(F)cc2)CC(/C=C/c2ccccc2)=NO1	-3.5	x	-0.2%	1.7	-1.8%	-2.1%
Cc1ccc(NC(=S)NCc2ccco2)c(C)c1	-15.3	-3.7%	15.8µM*	-22.0	-8.8%	u
O=C(NCc1ccc2[nH]c3c(c2c1)CCCC3)N1CCOCC1	x	1.6%	-1.2%	x	2.8%	-1.1%
N/C(=N\OC(=O)c1ccc(F)cc1)c1cccc([N+](=O)[O-])c1	-1.7	x	2.4%	x	u	-10.9%
FC(F)(F)c1ccc2c(c1)[nH]c(=S)n2C1CC1	0.0	-2.5%	1.41µM*	-7.7	-12.5%	u
CCCNC(=S)Nc1ccc(Cl)cc1Cl	-5.5	4.6%	11.2µM*	0.7	-6.9%	u
Cc1ccc(C(=O)NN2C(=O)/C(=C/c3cccn3C)SC2=S)cc1	-69.0*	u	30.1%	u	u	u
c1ccc2c(c1)Cn1nc(Cc3nc4c(s3)CCCC4)nc1-2	-1.3	2.1%	14.1µM*	-1.9	u	0.3%
Nc1nnc(SC2CC(=O)N(c3ccccc3)C2=O)s1 (configuration not stated)	4.8	-6.0%	5.01µM*	5.2	2.7%	10µM*
Fc1ccc(F)c(NC(=S)NCCc2ccccc2)c1	18.9	6.9%	4.47µM*	14.2	0.4%	u
Cc1ccc2c(=O)c3cccc(CC(=O)O)c3oc2c1C	x	-2.0%	-10.5%	x	x	-6.0%
Cc1ccc(Cn2cc(S(=O)(=O)c3ccc(Cl)cc3)c(=O)c3cc(F)ccc32)cc1	5.9	-1.1%	13.0%	5.7	-4.3%	-9.1%
Cc1cc(N2CCOCC2)nc2ccc(NC(=S)NC(C)C)cc12	4.5	x	10µM*	x	1.7%	u
S=c1[nH]nc(-c2ccccn2)n1/N=C/c1cccc2ccccc12	-67.5*	u	2.24µM*	u	x	u
COc1cc(CNn2cn[nH]c2=S)cc(Cl)c1OCc1ccc(F)cc1	-10.3	2.7%	7.08µM*	-1.7	-1.1%	3.98µM*
Cc1ccc(-c2cn3c(n2)CCCC3)cc1	-17.9	4.0%	8.91µM*	-9.7	-3.5%	u
C=CCn1c(-c2ccoc2C)n[nH]c1=S	5.0	17.4%	u	6.2	-14.0%	u
COc1ccc(-c2csc(NC(=O)C3=COCCO3)n2)cc1OC	5.4	x	x	-14.4	x	x
CC(=O)c1cccc(NC(=O)c2cccc3c(-c4cnn(C)c4)coc23)c1	-3.1	x	x	-2.4	x	x
COc1ccc(C(NC(=O)C2CCN(Cc3ccc(Oc4ccccc4)cc3)CC2)c2ccccc2C)cn1 (configuration not stated)	-21.9	x	x	-19.5	x	x
C=CCN(CC=C)Cc1cc(=O)oc2cc(C)cc(C)c12	20.7	x	x	24.0	x	x
O=C(NC(=S)Nc1ccc(N2CCCCC2)cc1)c1ccc2c(c1)OCCO2	-15.2	-7.7%	3.55µM*	-7.1	x	5.01µM*
C/C(=N\Nc1nc(C(C)(C)C)cs1)c1ccc(O)cc1	13.6	x	u	x	-0.7%	10µM*
Cc1ccccc1NC1=NCC(c2ccc([N+](=O)[O-])cc2)S1 (configuration not stated)	-5.2	-8.1%	u	-2.0	u	22.4µM*
CCOc1ccc(NC(=S)NC(=O)c2c(Br)cnn2C)c([N+](=O)[O-])c1	-19.3	u	u	-1.0	13.7%[11.5 µM]	-0.6%
O=S1(=O)N=C(Nc2nc3c(s2)CCCC3)c2ccccc21	2.9	1.8%	0.447µM*	-1.1	-3.1%	1.26µM*
